Tested on: SUM149
Assay: percent difference in area under dose-response curve of relative cell number, RPMI vs HPLM; higher = drug relatively more effective in HPLM than RPMI (negative = less effective in HPLM)
Conditions: treatment time: 72 h; dose range: 10-point, 1 nM to 20 µM; media compared: RPMI vs HPLM

Row | Compound | percent difference in area under dose-response curve
1 | S=c1nc[nH]c2nc[nH]c12 [6_Mercaptopurine] | -31.7%
2 | CCC(C)n1ncn(-c2ccc(N3CCN(c4ccc(OCC5COC(Cn6cncn6)(c6ccc(Cl)cc6Cl)O5)cc4)CC3)cc2)c1=O (stereo not drawn) [Itraconazole] | -12%
3 | c1ccc2c(CCNc3ccc(Nc4ccncc4)cc3)c[nH]c2c1 | -22.6%
4 | O=C(O)Cc1cccc(OCCCN(Cc2cccc(C(F)(F)F)c2Cl)CC(c2ccccc2)c2ccccc2)c1 | 1.28%
5 | O=C(/C=C/c1cccc(S(=O)(=O)Nc2ccccc2)c1)NO [Belinostat] | -13%
6 | O=C(c1ccc(OCCN2CCCCC2)cc1)c1c(-c2ccc(O)cc2)sc2cc(O)ccc12 [Evista] | 2.48%
7 | CC[C@H](CO)Nc1nc(NCc2ccccc2)c2ncn(C(C)C)c2n1 [Roscovitine] | -1.29%
8 | CCOC(=O)c1cnc2ccc(-c3cncc(NS(=O)(=O)c4ccccc4)c3)cn12 | -8.07%
9 | Cc1ccc(C)c(Oc2ccncc2C(=O)N2CCN(C3CC3)c3ccccc32)c1 | -4.99%
10 | CCN(CC)CCNC(=O)c1c(C)[nH]c(/C=C2\C(=O)Nc3ccc(F)cc32)c1C [Sunitinib_Malate] | 3.02%
11 | CC(=O)O[C@@]12CO[C@@H]1C[C@H](O)[C@@]1(C)C(=O)[C@H](O)C3=C(C)[C@@H](OC(=O)[C@H](O)[C@@H](NC(=O)OC(C)(C)C)c4ccccc4)C[C@@](O)([C@@H](OC(=O)c4ccccc4)[C@H]21)C3(C)C [Docetaxel] | -42.7%
12 | CC1=CC(=O)c2ccccc2C1=O [Menadione] | -3.63%
13 | COc1cc(Nc2c(C#N)cnc3cc(OCCCN4CCN(C)CC4)c(OC)cc23)c(Cl)cc1Cl [Bosutinib] | 7.19%
